Measured values reported in ChEMBL document CHEMBL4888484, “Replenishing the malaria drug discovery pipeline: Screening and hit evaluation of the MMV Hit Generation Library 1 (HGL1) against asexual blood stage Plasmodium falciparum ,using a nano luciferase reporter read-out” (2022).
In all, about 150,000 compounds went through this assay and about 540 (0.36%) showed an effect of 50% or more. Many of the other results were omitted from the sample, so strong results are more common in it than they were.

Each compound was assayed on Plasmodium falciparum (assay: Primary screen in NF54 nanoGlo assay, in single point, at 2uM, 72h; a lower Z score goes with more inhibition). Conditions: timepoint 72 hour.
Type: functional, Erythrocyte

SMILES | % Inhibition [%] | Z score
CC(=O)N1CCC(N2CCC[C@H](C(=O)c3ccc4c5c(cccc35)CC4)C2)CC1 | -11 | 1.6
CC(C)(Oc1ccc(Cl)cc1)C(=O)Nc1c2c(nn1C(C)(C)C)CS(=O)(=O)C2 | -14 | 2.68
CC(C)c1nc(C(=O)Nc2[nH]c(=O)ncc2F)cs1 | 88 | -15.46
COc1ccc(C(=O)NCCCc2nnc3ccccn23)o1 | -9 | 1.7
CCN1C[C@]2(CCCN(C(=O)c3ccccc3N3CCCC3)C2)CCC1=O | 7 | -1.03
O=C(CCOc1ccc(F)c(Cl)c1)NCc1cccnc1 | 15 | -2.11
CC1CC(C)CN(C(=O)c2ccc3c(=O)n4c(nc3c2)CCCC4)C1 (stereo not given) | -3 | 0.52
CCc1noc(C)c1C(=O)Nc1sc2c(c1C(N)=O)CCCCC2 | -23 | 2.07
COc1ccc2c(O)cc(-c3ccccc3)nc2c1 | 37 | -0.12
CC[N+](CC)(CC(=O)OC1CC2CCC1(C)C2(C)C)CC(=O)OC1CC2CCC1(C)C2(C)C (stereo not given) | 77 | -8.45
CCCCN(C1CCCCCC1)S(=O)(=O)N1CCC[C@@H]1COC | 3 | -0.54
Cc1cccc(CN(Cc2cccc(C)n2)C[C@H]2CCCCO2)n1 | 90 | -9.86
CCN1CCN(c2ccc(C(=O)Nc3cccc(-c4ccc5c(c4)CCO5)c3)cc2F)CC1 | 18 | -2.82
CCc1cccc2c(C3=CCN(C(=O)Nc4cn[nH]c4)CC3)c[nH]c12 | -8 | 1.44
O=C(Nc1onc2c1CCC2)c1ccc2ccccc2c1 | 76 | -8.19
O=C(Nc1nc2cccc(Cl)c2o1)c1cccc(F)c1 | 89 | -8.47
Cc1ccc2nc(CN3CCS(=O)(=O)C(C)C3C)cn2c1 (stereo not given) | -13 | 1.17
O=C1NC(c2ccc(NC(=O)c3cccc4ccccc34)cc2)(c2ccc(NC(=O)c3cccc4ccccc34)cc2)c2ccccc21 | 23 | -3.32
Cn1cc(S(=O)(=O)NCc2cc(C3CC3)ncn2)cn1 | 16 | -2.16
CCn1cc(NC(=O)c2cc(C3CC3)nc3onc(-c4cnn(CC)c4C)c23)c(C)n1 | 8 | -1.2
Cc1ccc(CNC(=O)CN2CCN(C(=O)Nc3ccc(Cl)cc3)CC2=O)o1 | 7 | -1.32
Cc1ccc2[nH]c3c(c2c1)CN(C)CCC3 | 4 | -0.52

SMILES | % Inhibition [%] | Z score
Clc1ccc(-c2cn3c(nc4ccccc43)c(-c3ccccc3)n2)cc1 | -43 | 5.09
Fc1cc(Cl)ccc1OC[C@@H]1CCCN2CCCC[C@H]12 | 17 | -2.29
COc1cc(CN2C(=O)C(C)C(C)C2=O)ccn1 (stereo not given) | -12 | 1.96
COc1nccnc1-c1cc(O)cc(CC[C@H]2CCCCN2)c1 | -23 | 3.42
O=C(Nc1cccc(Cl)c1)Nc1nnc2cccc(Cl)n12 | -18 | 2.03
O=C(NCCN1CCOCC1)c1c[nH]c2ccc(Cl)cc2c1=O | 1 | -0.13
C[C@@H]1CN(CCCCO)CCN1C(=O)OC(C)(C)C | -1 | 0.08
Cc1n[nH]c(C(=O)N2CCCCCC2)c1Br | 3 | -0.33
CC(C)(C)OC(=O)N1CCC1CN1CCCC(c2nnc(N)o2)C1 (stereo not given) | 32 | -3.65
CCN(C(C)=O)c1nc2ccccc2n(CC(=O)Nc2cccc(C(C)=O)c2)c1=O | -6 | 0.97
CCC(C)NCC(O)Cn1c(-c2ccccc2)c(-c2ccccc2)c2cc(C)ccc21 (stereo not given) | 93 | -10.06
Cc1cccc(CN(CC2CCN(C3Cc4ccccc4C3)CC2)C[C@H]2CCCO2)n1 | -1 | 0.18
O=C(NC(C1CC1)C1CC1)c1coc(COc2cccc(F)c2)n1 | -6 | 1.01
CCc1nc2c(c(OC3CCN(C(=O)c4ccn(CC)n4)CC3)n1)CCOCC2 | -11 | 1.12
O=C1NCCCN1C1CCN(Cc2ccc(Cl)c(C(F)(F)F)c2)CC1 | 10 | -1.75
N[C@H]1COc2ccc(Br)cc2C1=O | 73 | 0.56
CC1(C(=O)N2CC3CCCCC3C2)CCCC1 (stereo not given) | -24 | 2.4
Cn1cnnc1CNC[C@H](O)c1ccc(Cl)cc1 | -8 | 1.54
C[C@H]1CN2C=NC(N3CCN(C(=O)c4ccccc4)CC3)=CC2=N1 | -3 | 0.63
CO[C@H]1CN(C2CCN(C(=O)CCc3c[nH]c4ccccc34)CC2)C12CCOCC2 | -2 | 0.27
CC(CCO)C1(CNC(=O)NCC2CCCO2)CCC1 (stereo not given) | -7 | 1.25
NC(=O)C[C@H]1CCN(c2nc(-c3ccccn3)nc3c2CCC3)C1 | -8 | 1.56

SMILES | % Inhibition [%] | Z score
O=C(Nc1ccc(-c2onc3c2CCCC3)cc1)c1c(Cl)cc(Cl)cc1Cl | -2 | 0.3
COCC(=O)Nc1cc(C2CC2)nn1-c1nc(C)cc(=O)[nH]1 | 4 | -0.78
Cc1ccccc1CNC1C(=O)NCCC1C (stereo not given) | 74 | 1.17
CCc1cccc(C)c1NC(=O)Cn1cc(-c2ccccc2)c2ncn(CC)c(=O)c21 | 4 | -0.57
COC(=O)c1cn(Cc2cccnc2)cc2c(O)nnc1-2 | 0 | -0.02
CC(C)c1nc(O)cc(CN2CCCCC2)n1 | 33 | 1.16
O=c1[nH]nc(Cn2ccnc2)n1Cc1ccc(Cl)cc1Cl | 0 | -0.08
O=C(C[C@H](n1cccn1)C(F)(F)F)N1CCN(C2CC2)c2ccc(Cl)cc21 | -2 | 0.26
COc1cc(OC)cc(C(=O)Nc2ccc3nc(N4CCC(C)CC4)cc(C)c3c2)c1 | 58 | -3.66
CN(Cc1ccsc1)C(=O)c1cccs1 | -2 | 0.22
CN1CC[C@H](c2nc3cc(F)ccc3[nH]2)C1 | -1 | 0.12
O=C1Cc2cc(S(=O)(=O)Nc3ccccc3C(=O)NCc3ccco3)ccc2N1 | -32 | 3.76
CCCc1cnc(C)nc1-c1ccnc2c1ccn2C | -4 | 0.73
Cc1cc(C)c(S(=O)(=O)N2CC[C@H](n3cccn3)C2)s1 | -1 | 0.1
CN(C)CCN(Cc1ccsc1)C(=O)c1cc2cc(F)ccc2[nH]1 | -5 | 0.68
CC(C)(C)OC1CC(NCC(=O)NCC2CC2)C1(C)C (stereo not given) | -5 | 0.8
CNC(=O)[C@H]1CCN(c2ncc(F)c(OC)n2)C1 | -10 | 1.93
Cc1ccc(N2CCOCC2)c(NC(=O)C2CCCCC2)c1 | -1 | 0.12
CN(C)CCNS(=O)(=O)c1c[nH]c2c(Br)cccc12 | 31 | -3.96
Nc1ncc(C(=O)N2CCC3(CCCCCC3)C2)s1 | 97 | -17.77
COc1ccc(-c2nn(-c3ccccc3C)cc2CN(C)Cc2nccn2C)cc1F | -8 | 1.05
COc1nc(-c2cccc(C(=O)NCC3CCOCC3)c2)ncc1F | 70 | -12.03

SMILES | % Inhibition [%] | Z score
COc1ccc(C)c2sc(N(CCCN(C)C)C(=O)c3ccnn3C)nc12 | -7 | 1.27
Cc1nn(C)c2nc3c(c(N)c12)C(=O)C[C@@H](c1ccccc1)C3 | -14 | 1.9
Cc1cnccc1NCCNC1CCN(c2ccc(Cl)cc2)CC1 | 99 | -17.94
Cc1cccc(CN2CCN(C(=O)c3cc(C)nc(N)n3)[C@@H](C)C2=O)c1 | -2 | 0.2
Cc1nc2ccc(NC(=O)Nc3ccc(F)cc3F)cc2s1 | -9 | 1.17
CC(NCC1COC(C)(C)O1)c1cc(Cl)c(N)c(Cl)c1 (stereo not given) | 2 | -0.28
OC1=Nc2c(ncn2-c2cccnc2)[C@@H](c2ccc(F)c(F)c2)C1 | 0 | -0.05
CCN(CCN(C)C)C(=O)c1cccc(-c2ncccc2C)c1 | -6 | 0.81
COc1cc(NC(=O)Cc2ccc(OC)c(OC)c2)ncn1 | 8 | -1.51
C[C@H](NC(=O)c1cc(C(F)(F)F)n[nH]1)c1n[nH]c(N)n1 | -2 | 0.47
Cc1ccc2c(C3=CCN(C(=O)c4cnc5[nH]c(=O)[nH]c(=O)c5c4)CC3)c[nH]c2c1 | 6 | -1.15
CN(CC(=O)NCc1ccco1)c1nnc(N2CCCC2=O)s1 | 73 | -0.5
COc1ccc(C(=O)N[C@H]2CCOC3(CCOCC3)C2)c(C)c1 | 0 | 0.06
Cc1nc(C(=O)Nc2[nH]c(=O)ncc2F)c(-c2ccccc2)o1 | 80 | -7.61
CC(C)(C)OC(=O)N1CC2CC(=O)CC1C2 (stereo not given) | 3 | -0.39
c1ccc([C@@H]2CN(C3CC3)CC3(CCN(Cc4ccncc4)CC3)C2)cc1 | -1 | 0.23
COc1ccc(OC)c([C@@H]2CCCN2c2nnc(-c3ccccn3)s2)c1 | -13 | 2.07
CCOc1ccccc1C(=O)N1CCC[C@](c2nnnn2CCC(C)C)(N(C)C)C1 | -2 | 0.29
Cc1ccc(CC(=O)Nc2cc(C(F)(F)F)n(C)n2)cn1 | -6 | 0.61
